# PAX8 inh HTS: inhibitors of PAX8 transcriptional activity in RMG-I cells. hit rate 1.2% among 360,000. inhibition, % at 12.6 µM. RMG-I TPO-luciferase reporter, SteadyGlo, 24 h. AID 652154;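 active = mean replicate inhibition at least 60% with every replicate also reaching 60%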;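 also: luciferase light reporting Pax8 driven TPO promoter activity; plate controls were median of neutral control wells for no effect and mitoxantrone controls for full effect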
# CFTR F508del cor: CFTR F508del correction in bronchial cells; hit rate 0.36% among 350,000; CFBE cells, YFP halide quenching; stimulated with forskolin plus potentiator P3; % fluorescence drop versus neutral controls; activity (quench increase), % at 7.58 µM; AID 720511;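 active = mean added fluorescence quench of at least 8% versus neutral control, with both replicates also reaching 8%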;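 also: cells transiently co-express mutant CFTR-F508del with the halide-sensitive YFP; corrector assay measuring rescue of mutant channel to the surface after 24 h compound exposure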
# INS-1E GSIS act: primary screen for activators of insulin secretion dependent on glucose, INS-1E cells, GLuc reporter luminescence. AID 743287. INS-1E GLuc reporter insulin secretion, 2-3 h. hit rate 0.61% among 370,000. activation, % at 16.6 µM;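 active = lowest replicate activation of at least 40%, so every replicate reaches that level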;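 also: 0% = median of neutral control wells and 100% = median of IBMX positive control wells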
# PGC1a acetyl inh: PGC1a acetylation modulation, inhibitor mode | inhibition, % at 15.6 µM | U2OS PGC1a acetylation, AlphaScreen anti-acetyl-lysine; with virally co-expressed GCN5 acetyltransferase | AID 651687 | hit rate 0.17% among 350,000;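 active = every replicate shows inhibition of at least 40%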;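 also: 0% = neutral control wells and 100% = positive control wells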
# Env fusion inh: HIV envelope-mediated fusion inhibition; inhibition, % at 12.3 µM; HeLa-JRFL Env/CEM21 cell fusion, luciferase; hit rate 1.1% among 360,000;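 active = mean replicate inhibition score of at least 50 and every replicate individually at or above 50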;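 also: 0% = plate neutral controls and 100% = maraviroc near 300 nM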
# EWS-Fli block: EWS/Fli transcriptional activity inhibition; A673 NR0B1-luciferase reporter, viability-normalised; inhibition, % at 12.6 µM; hit rate 0.67% among 350,000; AID 651661;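 active = mean inhibition of at least 50% after viability correction, with every replicate also passing that limit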;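 also: firefly luciferase signal divided by Alamar Blue viability fluorescence both relative to DMSO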
# An asterisk follows results filed as active; . = no result given; [ ] = another dose, or the depositor's remark. Only some compounds are listed: those with a hit (about 2.7% of all), similar ones and a draw of the others.
SMILES,PAX8 inh HTS,CFTR F508del cor,INS-1E GSIS act,PGC1a acetyl inh,Env fusion inh,EWS-Fli block
CCC(=O)Nc1ccc2c(c1)C(=O)N(C)C[C@H](OC)[C@H](C)CN(CC1CCCCC1)[C@H](C)CO2,.,2,9,-1,.,-12
O=C(Cc1cccnc1)N1CC(=O)N2[C@H](C1)[C@@H](c1ccc(-c3cccc(F)c3)cc1)[C@@H]2CO,.,.,7,.,.,.
COc1cc(-c2cc(NC=O)c3ncc(-c4ccc(C(C)=O)cc4)n3c2)cc(OC)c1OC,33,1,17,-13,16,14
O=C(C[C@H]1C[C@@H]2c3cc(NC(=O)Nc4ccccc4)ccc3O[C@@H]2[C@@H](CO)O1)NCc1cccnc1,11,-3,2,0,-11[16.7 µM],-7
N#Cc1c(N)n(-c2ccc(N)cc2)c2nc3ccccc3nc12,0,0,.,8,-5,-8
COc1ccccc1-c1ccc2c(c1)[C@H]1[C@H](CCN1C(=O)C1CCC1)[C@@H](CO)N2,42,4,32,-6,1[16.7 µM],4
COc1ccc(-n2nc3c(N4CCC(C(=O)NCc5cccc(C)c5)CC4)nnc(C)c3c2C)cc1,102*,-5,-2,.,12,.
COc1cc2cc(CCO)oc(=O)c2cc1OC,-8,-2,31,-3,65*,-17
O=C(c1ccc(Cl)cc1)N1CCCCC(Sc2nnc(-c3ccc4c(c3)OCO4)o2)C1=O (configuration not stated),70*,.,.,-8,60*,.
CC(=O)Nc1ccc2c(c1)n(C)c(=O)n2C,.,.,.,5,-39,.
COC(CN(C(=O)CCl)C(C(=O)NC1CCCCC1)c1ccccc1C)OC (configuration not stated),59,.,-18,.,59*,.
COc1ccc(/C=C2\CCc3ccccc3C2=O)cc1Cn1cccn1,.,.,.,3,65*,.
Cc1cccc(S(=O)(=O)N2CC[C@@H]3[C@@H](CO)Nc4ccc(-c5ccccc5F)cc4[C@@H]32)c1,7,2,-4,-5,.,1
c1ccc2cc(N3CCCCC3)ccc2c1,13,3,.,2,-7,-38
COc1cccc(-c2ccc3c(c2)[C@@H]2[C@@H](CCN2C(=O)NC2CCCCC2)[C@@H](CO)N3C)c1,38,6,-44,-4,-4[16.7 µM],-2
Cc1noc(C)c1S(=O)(=O)N(C)C[C@H]1Oc2ccc(NC(=O)C3CCCCC3)cc2CC(=O)N([C@@H](C)CO)C[C@@H]1C,.,0,-3,1,-11[16.7 µM],2
COc1ccc(C2Nc3cccc4cccc(c34)N2)cc1Br,28,-2,2,9,22,16
COCCNC(=O)NC12CC3(C)CC(C)(CC(C)(C3)C1)C2,21,10*,14,.,18,-5
CC(C)[C@@H]1COCc2cn(nn2)CC[C@@H](Cc2ccccc2)C(=O)N1,6,.,3,.,-20[16.7 µM],-6
Cc1ccc(N(NC(=O)C(O)(c2ccccc2)c2ccccc2)C(=O)CCl)cc1,107*,.,82*,.,70*,.
O=C(C[C@H]1C[C@@H]2c3cc(NC(=O)C4CCC4)ccc3O[C@@H]2[C@@H](CO)O1)NCc1ccc2c(c1)OCO2,6,-2,-11,-2,86*[16.7 µM],-6
CCn1c2ccccc2c2cc(NC(=O)c3cc(OC)cc(OC)c3)ccc21,96*,.,-4,.,-59,.
O=C(C[C@@H]1C=C[C@@H](NC(=O)c2ccncc2)[C@H](CO)O1)NCc1ccncn1,-27,1,1,6,.,.
CN(Cc1ccccc1)c1ncnc2sccc12,9,2,-13,7,5,27
COc1ccc(C(=O)Nc2cccnc2Cl)cc1OC,-19,4,47*,2,-13,-21
SMILES,PAX8 inh HTS,CFTR F508del cor,INS-1E GSIS act,PGC1a acetyl inh,Env fusion inh,EWS-Fli block
CCN(CC)CCCNc1nc2ccccc2c2nc(-c3ccncc3)nn12,7,15*,-3,4,-24,18
C[C@H](CO)N1C[C@H](C)[C@H](CN(C)CC2CC2)Oc2ccc(NC(=O)Nc3ccc4c(c3)OCO4)cc2CC1=O,-2,-2,-8,.,65*[16.7 µM],0
COCC(=O)N1CC2(C1)CN(C(=O)NC1CCCC1)[C@H](CO)c1c2c2ccc(OC)cc2n1C,-11,-1,-3,-17,.,-2
C[C@H]1CCCCO[C@H](CN(C)Cc2ccc(C(F)(F)F)cc2)[C@@H](C)CN([C@@H](C)CO)C(=O)c2cc(NC(=O)NC3CCCCC3)ccc2O1,10,-1,-19,4,66*[16.7 µM],16
C[C@@H]1CN([C@@H](C)CO)C(=O)c2cc(C3=CCCC3)cnc2O[C@H]1CN(C)S(=O)(=O)c1cn(C)cn1,3,1,-10,13,-15[16.7 µM],-16
CC[C@H](CO)Nc1nc(Nc2cccc(Cl)c2)c2ncn(C(C)C)c2n1,78*,1,-13,-19,7,4
COc1ccccc1C(=O)NC(=S)Nc1cccnc1Cl,40,-1,28,3,-36,57*
O=C(NC1CCCC1)N[C@H]1C=C[C@H](CC(=O)N2CCOCC2)O[C@H]1CO,-5,0,0,0,5[16.7 µM],6
O=C(O)c1ccc(NS(=O)(=O)c2ccc3c(c2)OCCO3)cc1,-13,5,29,3,-48,5
Cc1ccccc1N=C1N=C(N)c2ccccc21,138*,.,3,-2,24,7
Cc1noc(C)c1S(=O)(=O)Nc1ccc2c(c1)C(=O)N([C@@H](C)CO)C[C@H](C)[C@@H](CN(C)S(=O)(=O)c1ccccc1)OCCCC[C@@H](C)O2,-11,1,-17,-15,-53[16.7 µM],3
COc1ccc([C@H]2CC(=O)C=C(c3ccc(F)cc3OCc3ccccc3)C2)cc1OC,52,5,.,.,72*,23
N#Cc1nccnc1S(=O)(=O)c1cccs1,102*,-8,134*,.,10,16
O=C(C(Cc1ccccc1)n1cccc1)N1CCCCC1 (configuration not stated),-1,10*,.,2,-7,-3
C[C@H](CO)N1C[C@H](C)[C@H](CN(C)CC2CC2)Oc2c(cccc2N(C)C)C1=O,-12,-4,9,3,-8[16.7 µM],11
CO[C@@H]1CN(C)C(=O)c2cc(NC(=O)Nc3cccc(Cl)c3)ccc2OC[C@H](C)N(C)C[C@H]1C,.,-1,-9,.,.,-7
